# Laboratory results as given in PubChem BioAssay (EPA / NIEHS).
# “And” between values parts separate entries of the source, which are not always exact repeats. Equal values may be shown once. The source holds several records for some structures; these can differ, active in one and inactive in another. The source made the active and inactive calls. How the source made its calls: active means hit-call score of the fitted dose curve at least 0.9, where 1 is the maximum; inactive means score below 0.9.
# Legend:
# [1] = APR_HepG2_P-H2AX_72hr: Apredica 72-hour HepG2 Assay for H2AX Phosphorylation (AID 2282916); conditions: imaging, actives raise or lower the signal;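 further: phospho-histone H2A.x immunostain intensity per cell marking DNA damage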
# Procedure, shortened: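 HepG2 human liver cells were exposed for 72 hr to compounds at 0.39–200 uM (10 concentrations, duplicate per plate) in 0.5% v/v DMSO. Fixed, permeabilized cells were immunolabeled for phospho-histone H2A.x with Hoechst 33342 and imaged by HCS fluorescence; bidirectional fit versus DMSO.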
# [2] = APR_HepG2_MitoMembPot_72hr: Apredica 72-hour HepG2 Assay for Mitochondrial Membrane Potential (AID 2282917); conditions: imaging, actives raise or lower the signal
# Procedure, shortened: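 Membrane potential read by MitoTracker Red CMXRos (250 nM, 30 min, pre-fixation) fluorescence imaging of HepG2 after 72 hr exposure. Ten concentrations, 0.39–200 uM, duplicate wells, 0.5% DMSO; fitted in both directions against DMSO baseline.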
# [3] = APR_HepG2_MitoticArrest_72hr: Apredica 72-hour HepG2 Assay for Mitotic Arrest (AID 2282918); conditions: high-content imaging, actives raise or lower the signal
# Procedure, shortened: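 HepG2 cells treated 72 h at 0.39–200 uM, 0.5% DMSO final; formaldehyde-fixed, stained with Hoechst 33342 and phospho-histone H3 antibody, imaged by high-content fluorescence; bidirectional fit versus DMSO.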
# [4] = APR_HepG2_MicrotubuleCSK_72hr: Apredica 72-hour HepG2 Assay for Microtubule CSK Stabilty (AID 2282919); conditions: HepG2 microtubule cytoskeleton, high-content imaging, actives raise or lower the signal
# Procedure, shortened: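 Read-out is tubulin fluorescence intensity from high-content imaging of HepG2 cells, with nuclei identified by Hoechst 33342. Treatment lasts 72 h at 0.39–200 uM, and curves are fitted bidirectionally against the DMSO negative control.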
# [5] = APR_HepG2_P-H2AX_24hr: Apredica 24-hour HepG2 Assay for H2AX Phosphorylation (AID 2282920); conditions: high-content imaging, actives raise or lower the signal
# Procedure, shortened: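 HepG2 cells dosed 24 h at 0.39–200 uM (10 points, duplicate, 0.5% DMSO final). Formaldehyde-fixed and permeabilized, then immunostained for phospho-H2A.x with Hoechst. Fluorescence quantified by high-content imaging, fitted bidirectionally versus DMSO.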
# [6] = APR_HepG2_StressKinase_72hr: Apredica 72-hour HepG2 Assay for Stress Kinase (AID 2282921); conditions: HepG2 stress kinase (phospho-c-Jun) imaging, actives raise or lower the signal
# Procedure, shortened: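 Cells were exposed for 72 h to ten concentrations (0.39–200 uM, duplicate) at 0.5% v/v DMSO final, then fixed with 3.7% formaldehyde, permeabilized and immunostained for phospho-c-Jun (Cy3 secondary) with Hoechst nuclear counterstain.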
# [7] = APR_HepG2_StressKinase_24hr: Apredica 24-hour HepG2 Assay for Stress Kinase (AID 2282922); conditions: HepG2 stress kinase (phospho-c-Jun) imaging, actives raise or lower the signal
# Procedure, shortened: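 HepG2, 24 hr dosing, 0.39–200 uM in duplicate, 0.5% DMSO; formaldehyde fix (3.7%), 0.5% Triton X-100; anti-phospho-c-Jun + Cy3 secondary, Hoechst counterstain; ArrayScan imaging; bidirectional curve fit vs DMSO baseline.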
# [8] = APR_HepG2_MitoMass_72hr: Apredica 72-hour HepG2 Assay for Mitochondrial Mass (AID 2282924); conditions: high-content imaging, actives raise or lower the signal;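 further: MitoTracker Red CMXRos stain intensity per cell imaged as mitochondrial mass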
# Procedure, shortened: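 HepG2, 72 hr cmpd, 10 conc 0.39–200 uM in dup, DMSO 0.5% v/v. MitoTracker Red CMXRos 250 nM 30 min pre-fix; formaldehyde 3.7% fix 30 min RT. HCS imaging, gain/loss fit vs DMSO.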
# [9] = APR_HepG2_NuclearSize_72hr: Apredica 72-hour HepG2 Assay for Nuclear Size (AID 2282925); conditions: high-content imaging, actives raise or lower the signal
# Procedure, shortened: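 HepG2; cpd 0.39–200 uM, 10 conc, duplicate; 72 h; DMSO 0.5% v/v; fix 3.7% formaldehyde 30 min RT; Triton permeabilization; Hoechst 2 ug/mL; HCS imaging 20x; nuclear diameter; gain/loss fit vs DMSO.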
# [10] = biological target: CCAAT/enhancer-binding protein beta (Homo sapiens) (UniProt P17676); assay: ATG_C_EBP_CIS: Attagene CIS-FACTORIAL HepG2 Assay for human CCAAT/Enhancer Binding Protein (C/EBP) beta (AID 2282927); conditions: HepG2 Attagene cis-factorial transcription factor reporter; actives raise or lower the signal
# Procedure, shortened: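 Endogenous C/EBPb-driven reporter transcripts measured in transfected human HepG2 cells at 24 h via RT-PCR and capillary electrophoresis of labelled fragments. Activity fitted in both directions relative to DMSO baseline.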
# [11] = ATG_CMV_CIS: Attagene CIS-FACTORIAL HepG2 Assay for human CMV (Internal Marker) (AID 2282928); conditions: HepG2 CMV promoter reporter, transcription factor profiling; actives raise or lower the signal;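 further: endpoint acts as a background internal control marker rather than a target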
# Procedure, shortened: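 HepG2 cells transiently transfected with multiple cis-regulated reporter units; 24 h compound exposure. Reporter mRNA quantified by RT-PCR, 6-FAM primer-extension labeling, HpaI digestion and capillary electrophoresis; bidirectional fitting against DMSO baseline.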
# [12] = ATG_DR4_LXR_CIS: Attagene CIS-FACTORIAL HepG2 Assay for human Liver X Receptor (LXR), DR4 submotif (AID 2282929); conditions: HepG2 Attagene DR4 cis-reporter, mRNA transcription; actives raise or lower the signal
# Procedure, shortened: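 HepG2 cells transiently transfected with cis-promoter-driven multiplexed reporter units (DR4 element) were dosed for 24 h. Reporter mRNA was quantified by RT-PCR, fluorescent primer extension, HpaI digestion and capillary electrophoresis; bidirectional fitting versus DMSO baseline.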
# [13] = biological target: Aryl hydrocarbon receptor (Homo sapiens) (UniProt P35869); assay: ATG_Ahr_CIS: Attagene CIS-FACTORIAL HepG2 Assay for human Aryl Hydrocarbon Receptor (Ahr) (AID 2282930); conditions: HepG2 AhR cis-factorial reporter transcription; actives raise or lower the signal
# Procedure, shortened: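 Reporter mRNA levels, quantified by RT-PCR and fluorescent capillary electrophoresis, reflect endogenous AhR transcriptional activity in HepG2 cells carrying transfected cis-promoter reporter constructs. Readout at 24 h post-dose; gain or loss fitted against DMSO baseline.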
# [14] = ATG_AP_1_CIS: Attagene CIS-FACTORIAL HepG2 Assay for human Activator Protein 1 (AP-1) (AID 2282931); conditions: HepG2 Attagene cis-factorial AP-1 reporter mRNA; actives raise or lower the signal
# Procedure, shortened: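 HepG2 cells transiently transfected with cis-element-driven multiplex reporter units; 24 h compound exposure. Reporter mRNA quantified by RT-PCR, FAM-labelled fragments resolved by capillary electrophoresis; bidirectional fit versus DMSO baseline.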
# [15] = ATG_AP_2_CIS: Attagene CIS-FACTORIAL HepG2 Assay for human Activator Protein 2 (AP-2) (AID 2282932); conditions: HepG2 AP-2 cis-reporter, Attagene transcription factor profiling; actives raise or lower the signal
# Procedure, shortened: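 Step one: transient transfection of HepG2 with reporter transcription units. Step two: 24 h chemical exposure. Step three: RNA extraction, RT-PCR, labelled fragment analysis by capillary electrophoresis; DMSO serves as baseline.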
# [16] = ATG_BRE_CIS: Attagene CIS-FACTORIAL HepG2 Assay for human Bone Morphogenetic Protein (BMP) Response Element (BRE) (AID 2282933); conditions: HepG2 BMP response element reporter, Attagene transcription factor profiling; actives raise or lower the signal
# Procedure, shortened: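 Read-out: reporter mRNA induction quantified by RT-PCR and capillary electrophoresis after 24 h chemical exposure of transfected HepG2 cells. Endogenous factor activity on the BMP response element; gain or loss fitted against DMSO baseline.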
# [17] = biological target: Transcription factor E2F1 (Homo sapiens) (UniProt Q01094); assay: ATG_E2F_CIS: Attagene CIS-FACTORIAL HepG2 Assay for human E2F Transcription Factor 1 (AID 2282935); conditions: HepG2 Attagene cis-reporter, E2F reporter RNA transcripts; actives raise or lower the signal
# Procedure, shortened: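 Total RNA from 24 h-treated, reporter-transfected HepG2 cells undergoes DNase I treatment, oligo(dT) reverse transcription, PCR and 6-FAM primer extension before capillary electrophoresis.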
# [18] = biological target: Retinoic acid receptor alpha (Homo sapiens) (UniProt P10276); assay: ATG_DR5_RAR_CIS: Attagene CIS-FACTORIAL HepG2 Assay for human Retinoic Acid Receptor Alpha (RARE), DR5 submotif (AID 2282934); conditions: HepG2 Attagene cis-factorial RARE DR5 reporter, mRNA; actives raise or lower the signal
# Procedure, shortened: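 Reporter transcripts from a DR5-regulated unit, measured via RT-PCR plus capillary electrophoresis, reflect endogenous RAR activity in transiently transfected human HepG2 liver cells. Exposure lasted 24 h; gain or loss of signal scored against DMSO.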
# [19] = ATG_CRE_CIS: Attagene CIS-FACTORIAL HepG2 Assay for human cAMP Responsive Element (CRE) binding protein 3 (AID 2282926); conditions: HepG2 CRE cis-reporter, Attagene multiplexed mRNA; actives raise or lower the signal
# Procedure, shortened: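 HepG2 cells transiently transfected with cis-element-driven multiple reporter transcription units; CRE reporter mRNA measured 24 h after dosing by RT-PCR, 6-FAM labelling, HpaI digestion and capillary electrophoresis. Bidirectional fit versus DMSO baseline.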
# Sequence of CCAAT/enhancer-binding protein beta (Homo sapiens) (P17676 whole entry, looked up, the tested form may be a part): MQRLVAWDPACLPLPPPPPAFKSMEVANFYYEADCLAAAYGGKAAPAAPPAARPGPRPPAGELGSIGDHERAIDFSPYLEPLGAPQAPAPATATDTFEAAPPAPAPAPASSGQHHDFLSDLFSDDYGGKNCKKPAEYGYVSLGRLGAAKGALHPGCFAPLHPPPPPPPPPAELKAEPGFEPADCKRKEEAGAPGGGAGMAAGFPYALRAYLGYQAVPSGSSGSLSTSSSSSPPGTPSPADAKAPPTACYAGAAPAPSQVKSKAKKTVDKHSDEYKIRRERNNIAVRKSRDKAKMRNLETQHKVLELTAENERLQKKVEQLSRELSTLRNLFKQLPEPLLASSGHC
# Sequence of Aryl hydrocarbon receptor (Homo sapiens) (P35869 whole entry, looked up): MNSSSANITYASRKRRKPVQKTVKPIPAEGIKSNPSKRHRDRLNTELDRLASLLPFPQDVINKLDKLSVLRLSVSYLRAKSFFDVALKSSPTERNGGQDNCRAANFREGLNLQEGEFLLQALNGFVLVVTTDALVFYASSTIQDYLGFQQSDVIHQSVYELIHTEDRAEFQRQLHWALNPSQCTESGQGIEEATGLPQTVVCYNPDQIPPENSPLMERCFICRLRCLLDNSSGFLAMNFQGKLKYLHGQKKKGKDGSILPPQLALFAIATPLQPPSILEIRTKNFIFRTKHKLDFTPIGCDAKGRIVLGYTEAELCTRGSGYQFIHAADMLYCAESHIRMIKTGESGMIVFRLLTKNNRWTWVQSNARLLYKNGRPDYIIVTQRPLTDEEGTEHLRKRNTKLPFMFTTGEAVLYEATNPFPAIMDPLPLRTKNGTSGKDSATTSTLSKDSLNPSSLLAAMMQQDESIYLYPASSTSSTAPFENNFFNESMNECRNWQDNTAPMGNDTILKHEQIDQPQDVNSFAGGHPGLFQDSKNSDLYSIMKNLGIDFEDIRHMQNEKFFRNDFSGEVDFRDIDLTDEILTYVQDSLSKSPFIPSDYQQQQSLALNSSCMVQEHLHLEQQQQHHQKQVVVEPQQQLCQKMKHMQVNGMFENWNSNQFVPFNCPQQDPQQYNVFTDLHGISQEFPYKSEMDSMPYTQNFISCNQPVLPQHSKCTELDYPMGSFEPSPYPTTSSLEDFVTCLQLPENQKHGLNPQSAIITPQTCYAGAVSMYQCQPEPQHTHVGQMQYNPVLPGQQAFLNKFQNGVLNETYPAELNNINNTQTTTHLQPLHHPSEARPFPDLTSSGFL
# Sequence of Transcription factor E2F1 (Homo sapiens) (Q01094 whole entry, looked up): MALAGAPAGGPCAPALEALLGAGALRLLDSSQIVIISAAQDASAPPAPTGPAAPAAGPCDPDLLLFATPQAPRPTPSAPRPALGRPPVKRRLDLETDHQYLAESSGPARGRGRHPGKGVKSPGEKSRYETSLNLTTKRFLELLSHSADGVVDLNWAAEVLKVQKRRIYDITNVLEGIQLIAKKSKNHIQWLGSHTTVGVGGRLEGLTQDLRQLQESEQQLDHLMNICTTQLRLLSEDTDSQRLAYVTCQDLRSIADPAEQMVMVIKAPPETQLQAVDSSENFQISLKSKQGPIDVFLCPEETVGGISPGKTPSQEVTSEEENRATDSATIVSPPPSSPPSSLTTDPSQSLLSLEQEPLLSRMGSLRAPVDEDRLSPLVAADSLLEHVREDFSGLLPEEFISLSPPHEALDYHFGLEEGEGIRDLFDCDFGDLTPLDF
# Sequence of Retinoic acid receptor alpha (Homo sapiens) (P10276 whole entry, looked up): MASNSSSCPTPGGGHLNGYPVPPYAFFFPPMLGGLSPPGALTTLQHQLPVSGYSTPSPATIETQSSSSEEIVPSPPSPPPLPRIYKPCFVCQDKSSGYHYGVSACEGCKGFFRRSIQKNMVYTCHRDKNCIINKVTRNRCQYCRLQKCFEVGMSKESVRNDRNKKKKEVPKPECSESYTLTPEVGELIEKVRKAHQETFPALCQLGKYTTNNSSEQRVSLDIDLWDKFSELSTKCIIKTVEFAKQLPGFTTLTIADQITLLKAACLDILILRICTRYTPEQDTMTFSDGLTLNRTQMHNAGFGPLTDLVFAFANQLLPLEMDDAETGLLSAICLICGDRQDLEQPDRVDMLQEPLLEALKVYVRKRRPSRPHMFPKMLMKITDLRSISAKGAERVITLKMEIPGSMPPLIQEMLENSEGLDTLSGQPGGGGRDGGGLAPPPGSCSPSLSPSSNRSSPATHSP
smiles,measurement,setting,value
C1CC2OC2CC1C1CO1 (centres undefined),outcome,[1],inactive
same,outcome,[2],inactive
same,outcome,[3],inactive
same,outcome,[4],inactive
same,outcome,[5],inactive
same,outcome,[6],inactive
same,outcome,[7],inactive
same,outcome,[8],inactive
same,outcome,[9],inactive
same,outcome,[10],inactive
same,outcome,[11],inactive
same,outcome,[12],inactive
same,AC50,[13],81.5 µM (active)
same,outcome,[14],inactive
same,outcome,[15],inactive
same,outcome,[16],inactive
same,outcome,[17],inactive
CC1=C2C[C@H]3[C@@H](CC=C4C[C@@H](O)CC[C@@]43C)[C@@H]2CC[C@]12O[C@@H]1C[C@H](C)CN[C@H]1[C@H]2C,AC50,[1],50 µM (active)
same,outcome,[2],inactive
same,AC50,[3],16.5 µM (active)
same,outcome,[4],inactive
same,outcome,[6],inactive
same,outcome,[7],inactive
same,AC50,[8],41.2 µM (active)
same,outcome,[9],inactive
same,AC50,[10],13.9 µM (active)
same,outcome,[11],inactive
same,AC50,[12],13.3 µM (active)
same,outcome,[13],inactive
same,outcome,[14],inactive
same,outcome,[15],inactive
same,AC50,[16],13.3 µM (active)
same,outcome,[18],inactive
same,outcome,[17],inactive
CO/C=C(/C(=O)OC)c1ccccc1COc1cccc(C(F)(F)F)n1,AC50,[1],20.5 µM (active)
same,outcome,[2],inactive
same,AC50,[3],29.1 µM (active)
same,outcome,[4],inactive
same,outcome,[6],inactive
same,outcome,[7],inactive
same,AC50,[8],0.638 µM (active)
same,outcome,[9],inactive
same,outcome,[19],inactive
same,outcome,[10],inactive
same,outcome,[11],inactive
same,AC50,[12],7.46 µM (active)
same,outcome,[13],inactive
same,outcome,[14],inactive
same,outcome,[15],inactive
same,AC50,[16],20.2 µM (active)
same,outcome,[18],inactive
same,outcome,[17],inactive
Cc1cccc([N+](=O)[O-])c1,outcome,[1],inactive
same,outcome,[2],inactive
same,outcome,[3],inactive
same,outcome,[4],inactive
same,outcome,[6],inactive
same,outcome,[7],inactive
same,outcome,[8],inactive
same,outcome,[9],inactive
same,outcome,[10],inactive
same,outcome,[11],inactive
same,outcome,[12],inactive
same,outcome,[13],inactive
same,outcome,[14],inactive
same,outcome,[15],inactive
same,outcome,[16],inactive
same,outcome,[18],inactive
same,outcome,[17],inactive
CCCCCCCCCc1ccc(O)cc1,outcome,[1],inactive
same,outcome,[2],inactive
same,outcome,[3],inactive
same,outcome,[4],inactive
same,outcome,[6],inactive
same,outcome,[7],inactive
same,outcome,[8],inactive
same,outcome,[9],inactive
same,outcome,[10],inactive
same,outcome,[11],inactive
same,AC50,[12],30.2 µM (active) and 11.1 µM (active)
same,outcome,[12],inactive
same,outcome,[13],inactive
same,AC50,[14],178 µM (active)
same,outcome,[14],inactive
same,AC50,[15],169 µM (active)
same,outcome,[15],inactive
same,AC50,[16],55.7 µM (active)
same,outcome,[16],inactive
same,outcome,[17],inactive
